# Assay results: PubChem BioAssay AID2685 (National Center for Advancing Translational Sciences (NCATS), 2010)
# Screen size: about 320,000 compounds; about 2,100 (0.66%) were called active. Another 53% or so got no clear call; they are omitted. The call rests on the fitted dose curve; in most records, active means well fitted inhibition curve with a large enough effect in the signal ratio, with a control signal flat (not every such curve was filed as active); inconclusive means small, poorly fitted or top-dose-only effect, or effect the other way, or a change in a side signal; inactive means flat fitted curve, though single readings scatter; the % refers to the signal ratio. For the sample, actives were picked, then their nearest neighbours and some compounds at random.
# Test: qHTS Assay for Lipid Storage Modulators in Drosophila S3 Cells;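 on cell number change: cells counted by Cell Tracker Red CMTPX staining in the red channel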; on lipid storage change, negative = inhibition: on the % scale 0 is the no-effect control and ±100 the full control effect
# Details: BODIPY lipid droplet fluorescence, 18-24 h, cells fed with added oleic acid; cell number change: measured here: cell count max response; series mostly up to 46.1 µM; lipid storage change, negative = inhibition: at the top concentration
# How it was run: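 Drosophila S3 cells loaded with oleic acid (400 uM, as added) and compounds at several concentrations; lipid droplets imaged by 488-nm laser-scanning cytometry, 500–530 nm intensity and object ratio to cell channel. Percent activity normalized to 20 uM Triacsin C.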
# Potency means the concentration at half of the fitted maximal effect.
SMILES,"lipid storage change, negative = inhibition",cell number change,Potency,outcome
CSc1nnc(-c2ccccc2)n1N,3.24% (inactive),9.66%,,
COC(=O)c1[nH]c(C)c(/C(O)=C2\C(=O)C(=O)N(CCN(C)C)C2c2cccc(OC)c2OC)c1C (configuration not stated),5.22% (inactive),-3.7%,,
COc1cccc2oc3ccc(C#Cc4ccccn4)cc3c(=O)c12,,-5.09%,0.731 µM (active),
CCn1cc(CN2CCN(Cc3ccc(OC)c(C)c3C)C(CCO)C2)c(C)n1 (configuration not stated),24% (inactive),2.86%,,
COC(=O)c1c(C)[nH]c(C(=O)CN2C(=O)NC3(CCOc4ccccc43)C2=O)c1C (configuration not stated),20.8% (inactive),-21.7%,,
CC(=O)N[C@H](C(=O)N[C@@H](C)C(=O)N[C@H](C#N)CC(=O)O)C(C)C,11.1% (inactive),8.31%,,
COc1ccc(CCNS(=O)(=O)c2ccc([N+](=O)[O-])cc2)cc1OC,23.7% (inactive),0.785%,,
COC(=O)c1sccc1NC(=O)COc1ccc(F)cc1Cl,16.3% (inactive),0.149%,,
CCN(CC)C(=O)c1cccc2c1C(=O)c1ccccc1-2,,11.5%,,inactive
Brc1cccc(-c2nnc(-c3ccccc3)o2)c1,2.23% (inactive),1.68%,,
O=[N+]([O-])c1cc(S(=O)(=O)N2CCCCCC2)ccc1F,,-27.8%,14.6 µM (active),
CC(=O)N1CCOc2ccc(S(=O)(=O)N3CCC(C(=O)NCc4ccc(C)cc4)CC3)cc21,-5.97% (inactive),17.2%,,
N#Cc1sc2nc(-c3cccs3)cc(-c3ccc(F)cc3)c2c1N,22.1% (inactive),-15.9%,,
CC(C)c1ccc(OCCCN2CCCC2)cc1,,0.741%,,inactive
CCOC(=O)N1CCN(S(=O)(=O)c2ccc3c(c2)SC(C)C(=O)N3)CC1 (configuration not stated),-9.6% (inactive),-22.8%,,
O=C(NCC1CCCCC1)c1cccc(S(=O)(=O)N2CCCC2)c1,6.69% (inactive),3.1%,,
CSc1ccccc1NC(=O)C1=CC(c2cccs2)=NS(=O)(=O)N1C,,-26.8%,4.11 µM (active),
O=C(c1ccccc1)N1CCN(c2ncnc3c2cnn3-c2ccccc2)CC1,-12.6% (inactive),-7.55%,,
Cc1noc(C)c1COc1ccccc1C(=O)N(C)Cc1ccc(F)cc1,19.1% [at 0.0737 µM] (inactive),-12.5%,,
CCOC(=O)C(C(=O)NCCCN1CCOCC1)C1CCCCC1 (configuration not stated),-0.852% (inactive),5.53%,,
CCCCn1c(CCNC(=O)c2ccco2)nc2ccccc21,,8.05%,,inactive
CN(C)c1nc(N(C)C)nc(N2CCCCC2)n1,21% (inactive),10.3%,,
O=C(CN1C(=O)NC(Cc2ccccc2)C1=O)Nc1ccc(OC(F)(F)F)cc1 (configuration not stated),,-11.8%,23.1 µM (active),
CC(=O)c1c(C)[nH]c(C(=O)OCCCCN2C(=O)c3ccccc3C2=O)c1C,,-18.3%,0.58 µM (active),
CCc1ncc(CN2CCCC(C(=O)Nc3cccc(-c4cccc(C)c4)c3)C2)cn1 (configuration not stated),11.6% (inactive),8.11%,,
CCn1cc(C(=O)N(C)CC(OC)OC)c(=O)c2cc(S(=O)(=O)N3CCOCC3)ccc21,,3.42%,,inactive
O=C(CSc1n[nH]c(-c2cc(Cl)ccc2Cl)n1)NCCN1C(=O)CSC1=O,,-24.6%,18.4 µM (active),
O=C(COc1ccccc1)NCc1ccccc1,,,,inactive
NC(=O)Nc1ccc(C(=O)OCC(=O)N2CCCC2=O)cc1,17.3% (inactive),-27.9%,,
